We go through eight compounds from PubChem BioAssay (Tox21).

The structures appear in SMILES notation. Values joined by “and” are separate entries in the source; they are usually repeats but may differ in a detail not shown here. Equal values may be shown once. A number with no mark means an inactive call. Records with an inconclusive call do not appear. Active and inactive are the calls of the source. Unless noted, calls follow the shape of the dose curve; as a rule, active = well fitted curve in the direction sought with a large enough effect in the repeat runs; inconclusive = weak or mixed curves; inactive = no such curve, though single readings can be large; an effect the other way counts as inactive or inconclusive.

Assay [1] is described as follows: qHTS assay for small molecule agonists of the p53 signaling pathway (AID 651631; calls by dose curve; also: nearly all actives have a fitted effect of over 15% in size; also: potency is read from the fitted curve at half-maximal effect). The method, boiled down: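 Read-out is beta-lactamase FRET fluorescence measured 2 h after substrate addition at room temperature, in HCT-116 cells with a p53 response element-driven reporter exposed to compounds for 16 h at 37 °C.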
The nature of assay [2]: qHTS assay for small molecules that induce genotoxicity in human embryonic kidney cells expressing luciferase-tagged ATAD5 (AID 651632). Also: nearly all actives have a fitted effect of over 15% in size. The method, boiled down: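 Increased luciferase signal from ATAD5-tagged reporter cells indicates DNA-damage-driven ATAD5 induction. HEK293T cells are treated for 16 hr at 37C before detection with Amplite.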
Background: qHTS replaces the single test concentration by a dilution series.

Assay [3] is described as follows: qHTS assay for small molecules that induce genotoxicity in human embryonic kidney cells expressing luciferase-tagged ATAD5 - cell viability (AID 651634; calls by dose curve; also: nearly all actives have a fitted effect of over 25% in size; also: potency is read from the fitted curve at half-maximal effect). The method, boiled down:
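Cytotoxicity counterscreen in HEK293T cells bearing an ATAD5-luciferase reporter: live-cell protease activity measured by CellTiter-Fluor fluorescence after 15.5 hr compound exposure.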

Assay [4] in a line: qHTS assay for small molecule disruptors of the mitochondrial membrane potential - cell viability (AID 720634; calls by dose curve; also: nearly all actives have a fitted effect of over 20% in size; also: potency is read from the fitted curve at half-maximal effect). The method, boiled down:
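After overnight attachment at 37 C, HepG2 cells received compound or DMSO vehicle for 1 hr. Viability is then taken from ATP-driven luminescence following a 30 min room-temperature CellTiter-Glo step.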

The nature of assay [5]: qHTS assay for small molecule disruptors of the mitochondrial membrane potential (AID 720635). Also: potency is read from the fitted curve at half-maximal effect. The method, boiled down:
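Mitochondrial membrane potential tracked with Mito-MPS dye, red aggregates (ex 540/em 590 nm) against green monomers (ex 490/em 535 nm). Compound treatment 1 hr at 37C, dye 30 min in HepG2.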

The nature of assay [6]: qHTS assay to test for compound auto fluorescence at 590 nm (red) in HepG2 cells (AID 720674). The method, boiled down:
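1 hr compound incubation on HepG2 cells, 37 C, 5% CO2; plate read ex 540 nm / em 590 nm; intensities reported as Rose Bengal sodium equivalents.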

The nature of assay [7]: qHTS assay to test for compound auto fluorescence at 535 nm (green) in HepG2 cells (AID 720675).
Assay [8] in a line: qHTS assay to test for compound auto fluorescence at 460 nm (blue) in HEK293 cells (AID 720678). The method, boiled down: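 Intrinsic compound fluorescence is recorded in live HEK293 cultures after overnight incubation at 37C, 5% CO2, using excitation 405 nm and emission 460 nm. Values are referenced to triamterene.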
Assay [9] can be described thus: qHTS assay to test for compound auto fluorescence at 590 nm (red) in HEK293 cells (AID 720679). The method, boiled down:
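Red autofluorescence, HEK293 cells: 2,000 cells/well; attach 4-5 hr 37C; add 23 nL cpd or DMSO; incubate o/n 37C 5% CO2; read Ex540/Em590; Rose Bengal sodium reference.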

Assay [10] is described as follows: qHTS assay to test for compound auto fluorescence at 535 nm (green) in HEK293 cells (AID 720680).
Assay [11] is described as follows: qHTS assay to test for compound auto fluorescence at 460 nm (blue) in HEK293 cell free culture (AID 720681). The method, boiled down:
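Blue fluorescence (Ex 405/Em 460 nm, triamterene-equivalent) was read immediately after pin transfer of compound or DMSO into medium (DMEM, 10% FBS) without cells.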

The nature of assay [12]: qHTS assay to test for compound auto fluorescence at 535 nm (green) in HEK293 cell free culture (AID 720682). The method, boiled down:
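Fluorescein serves as the green reference fluorophore; each compound's intrinsic emission at 535 nm (excitation 485 nm) is reported as an equivalent amount of that dye, measured in serum-containing DMEM without cells.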

Assay [13] is described as follows: qHTS assay to test for compound auto fluorescence at 590 nm (red) in HEK293 cell free culture (AID 720683). The method, boiled down: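 Red-channel autofluorescence of compounds in culture medium (DMEM, 10% FBS), no cells, measured at 540/590 nm. Rose Bengal sodium is the reference fluorophore for equivalence.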
A short description of assay [14]: qHTS assay to test for compound auto fluorescence at 590 nm (red) in HepG2 cell free culture (AID 720684). The method, boiled down: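 Plate contents were MEM with 10% FBS plus test compound or DMSO, no cells. Fluorescence was recorded with 540 nm excitation and 590 nm emission.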
Assay [15] is described as follows: qHTS assay to test for compound auto fluorescence at 460 nm (blue) in HepG2 cell free culture (AID 720685). The method, boiled down:
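Compound (23 nL) or DMSO pinned into cell-free MEM with 10% FBS; blue fluorescence read at 405/460 nm excitation/emission, expressed as auto-fluorescence equivalency to triamterene.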

A short description of assay [16]: qHTS assay to test for compound auto fluorescence at 535 nm (green) in HepG2 cell free culture (AID 720686).
A short description of assay [17]: qHTS assay to test for compound auto fluorescence at 460 nm (blue) in HepG2 cells (AID 720687). The method, boiled down:
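Blue-channel autofluorescence (Ex/Em 405/460 nm, triamterene-equivalent) was measured after 1 hr compound exposure at 37 C, 5% CO2. Cells were HepG2, plated overnight at 37 C in MEM plus 10% FBS.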

A short description of assay [18]: qHTS assay for small molecule agonists of the p53 signaling pathway - cell viability (AID 651633; calls by dose curve; also: nearly all actives have a fitted effect of over 30% in size; also: potency is read from the fitted curve at half-maximal effect). The method, boiled down: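 Viability counter-read: CellTiter-Glo luminescence (30 min, room temperature) in the same p53RE-bla plates. These plates had been exposed to compounds for 16 h at 37 C.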
In assay [19] the target is Glucocorticoid receptor (Homo sapiens) (UniProt P04150). As to the kind of experiment: qHTS assay to identify small molecule agonists of the glucocorticoid receptor (GR) signaling pathway (AID 720691; active = well fitted activation curve with a large enough effect in the signal ratio in the repeat runs, not every such curve was filed as active; the % refers to the signal ratio). The method, boiled down:
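Agonist mode in a HeLa line carrying a GRE-controlled beta-lactamase reporter. Compounds act for 18 h at 37 C before a 2 h room-temperature FRET substrate step and fluorescence reading.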

The target is the same in assay [20]. As to the kind of experiment: qHTS assay to identify small molecule antagonists of the glucocorticoid receptor (GR) signaling pathway (AID 720692; active = well fitted inhibition curve with a large enough effect in the signal ratio in the repeat runs, not every such curve was filed as active; the % refers to the signal ratio; also: potency is read from the fitted curve at half-maximal effect). The method, boiled down: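 Cells plated, rested 4 h at 37 C/5% CO2; compounds in DMSO pin-transferred; dexamethasone added to 5 nM final; 18 h at 37 C; B/G FRET substrate added, 2 h room temperature; fluorescence measured.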
% is scaled to controls: 0 for no effect and ±100 for the full control effect.

Glucocorticoid receptor (Homo sapiens), sequence (P04150 whole entry, looked up): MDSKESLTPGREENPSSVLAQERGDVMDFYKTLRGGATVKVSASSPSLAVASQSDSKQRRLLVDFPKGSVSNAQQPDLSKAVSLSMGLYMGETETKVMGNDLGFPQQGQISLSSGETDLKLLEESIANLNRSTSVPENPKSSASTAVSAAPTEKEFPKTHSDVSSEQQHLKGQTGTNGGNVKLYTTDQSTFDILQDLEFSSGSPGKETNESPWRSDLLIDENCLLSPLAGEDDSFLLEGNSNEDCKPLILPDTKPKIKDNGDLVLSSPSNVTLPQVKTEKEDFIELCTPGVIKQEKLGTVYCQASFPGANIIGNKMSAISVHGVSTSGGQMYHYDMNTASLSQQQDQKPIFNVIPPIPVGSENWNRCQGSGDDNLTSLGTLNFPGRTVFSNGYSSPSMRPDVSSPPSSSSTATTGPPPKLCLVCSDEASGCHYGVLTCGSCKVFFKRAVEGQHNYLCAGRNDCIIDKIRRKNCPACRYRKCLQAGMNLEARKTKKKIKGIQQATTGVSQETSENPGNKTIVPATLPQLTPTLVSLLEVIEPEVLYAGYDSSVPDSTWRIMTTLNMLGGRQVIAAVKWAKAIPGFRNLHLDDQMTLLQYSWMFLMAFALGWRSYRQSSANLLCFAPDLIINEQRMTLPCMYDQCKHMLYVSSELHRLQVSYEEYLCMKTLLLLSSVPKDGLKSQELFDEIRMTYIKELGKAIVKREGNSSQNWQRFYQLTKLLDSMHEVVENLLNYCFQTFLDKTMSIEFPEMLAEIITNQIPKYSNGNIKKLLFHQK

As for `CCCCCCCCCCCCCCCC[n+]1ccccc1`, the Potency in [1] is 26.6 µM (active) and 71.7 µM (active); in assay [3], 63.9 µM (active) and 48.6 µM (active); in [4], 63.9 µM (active) and 60.3 µM (active); in [5] it was 24.3 µM (active) [middle of 4 runs]. For the same compound, the Potency result in assay [2], in [8], in assay [11], in assay [15] and in assay [17] was “inactive” each time. Further, the compound was classed as inactive in [6], in assay [7], in assay [9], in assay [10], in [12] and in [13]. Further, the outcome in [14] and in [16] was inactive.

As for `CC(C)CC(C)N` (centres undefined), the Potency entry in [1], in assay [2], in assay [18], in [3], in assay [4] and in assay [5] was “inactive” each time. Further, the Potency entry in assay [11], in [15], in [17], in assay [19] and in assay [20] was “inactive” each time. Also, the compound was called inactive in [6], in assay [7], in assay [9], in assay [10], in assay [12] and in assay [13]. The compound was classed as inactive in assay [14] and in assay [16].

With `ClC(Cl)=C(Cl)Cl`, the Potency result in assay [1], in assay [2], in [18], in assay [3], in assay [4] and in assay [11] was “inactive” throughout. For the same compound, in assay [17], the Potency result is “inactive”. The result in [6], in [7], in assay [9], in assay [10], in assay [12] and in assay [13] was inactive. The result in [14] and in assay [16] was inactive.

With `O=c1oc2ccccc2c(O)c1Cc1c(O)c2ccccc2oc1=O`, the Potency in assay [1] is 639 nM (active); in [18], 0.507 µM (active). The Potency entry in [2] and in [3] was “inactive” each time. For the same compound, in assay [6], the fluorescence, relative to Rose Bengal is -0.349% [at 18.6 µM]. For the same compound, the fluorescence, % of fluorescein control in assay [7] was 0.0236% [at 18.6 µM]; in assay [16], 0.114% [at 18.6 µM]. In addition, the fluorescence, % of fluorescent control in assay [9] is -0.0848% [at 18.6 µM]; in [11], 0.0571% [at 18.6 µM]; in [13], 0.108% [at 18.6 µM]; in [15] it was -0.0804% [at 18.6 µM]; in assay [17], 0.0049% [at 18.6 µM]. In addition, the fluorescence, % of fluorescein in assay [10] was 0.155% [at 18.6 µM]. Also, in assay [12], the activity change was 0.109% [at 18.6 µM]. Further, in assay [14], the fluorescence, % of Rose Bengal was 0.445% [at 18.6 µM].

Regarding `FC(Cl)(Cl)Cl`, the Potency result in [1], in [2], in assay [18], in assay [4], in assay [8] and in [11] was “inactive” each time. For the same compound, the Potency result in assay [15], in assay [17] and in assay [19] was “inactive” throughout. For the same compound, the compound was classed as inactive in assay [6], in assay [7], in assay [9], in [10], in assay [12] and in assay [13]. Further, the compound was classed as inactive in [14] and in [16].

For `CCCN(CCC)CCc1c[nH]c2ccccc12`, the Potency entry in assay [1], in assay [2], in assay [18], in [3], in assay [4] and in assay [17] was “inactive” in each case. Besides, the Potency result in [19] and in [20] was “inactive” each time. Moreover, the result in assay [6], in [7], in [9], in assay [10], in [12] and in [13] was inactive. Moreover, the compound was classed as inactive in assay [14] and in assay [16].

With `Cn1cc(C2=C(c3cn(C4CCN(Cc5ccccn5)CC4)c4ccccc34)C(=O)NC2=O)c2ccccc21`, the Potency is 7500 nM (active) in [1] and 1.34 µM (active) in [20]. Moreover, the Potency result in assay [2], in assay [3], in [4], in assay [5], in assay [8] and in assay [11] was “inactive” in each case. In addition, the Potency entry in [15] and in assay [17] was “inactive” in each case. Besides, the compound was called inactive in assay [6], in assay [7], in [9], in assay [10], in [13] and in assay [14]. Further, the outcome in assay [16] was inactive.

For `CC(C)CCCCCOC(=O)c1ccccc1C(=O)OCCCCCC(C)C`, the Potency result in assay [1], in assay [2], in [18], in [4], in [8] and in [11] was “inactive” each time. Moreover, the Potency result in assay [15], in [17], in assay [19] and in assay [20] was “inactive” each time. The result in assay [6], in assay [7], in assay [9], in assay [10], in [12] and in assay [13] was inactive. Moreover, the call in assay [14] and in assay [16] was inactive.
